# The panel holds about 79,000 compounds, 15% with a hit somewhere; the sample as a whole holds those more often. Values without a mark were called inactive. Calls of active or inactive are those of the source. Cut-off read from the data, not from the text of the source: active = growth inhibition above about 70%; inactive = the rest.
# Experiments:
# [1] = NCI Yeast Anticancer Drug Screen. Data for the rad50 strain (AID 155);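 note: 0% = growth of vehicle-only cultures of the same strain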; conditions: S. cerevisiae rad50 strain growth inhibition, active compounds read high
# Summary of the method: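 Genetically altered yeast (DNA repair pathway); compound treatment; growth inhibition vs vehicle ctrl.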
# [2] = NCI Yeast Anticancer Drug Screen. Data for the mec2-1 strain (AID 157); conditions: S. cerevisiae mec2-1 strain, active compounds read high
# Summary of the method: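 Vehicle-treated cultures served as reference for growth inhibition of compound-exposed mec2-1 yeast.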
# [3] = NCI Yeast Anticancer Drug Screen. Data for the sgs1 mgt1 strain (AID 161);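 note: 0% = growth of cultures given vehicle only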; conditions: S. cerevisiae sgs1 mgt1 strain, active compounds read high
# Summary of the method: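 Mutant yeast exposed to compound; growth scored against vehicle-only wells.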
# [4] = NCI Yeast Anticancer Drug Screen. Data for the cln2 rad14 strain (AID 165);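 note: 0% = growth equal to vehicle treated cultures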; conditions: S. cerevisiae cln2 rad14 strain, active compounds read high
# Summary of the method: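 Each compound was tested on cln2 rad14 yeast. Inhibition of growth was calculated against vehicle-exposed controls.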
# [5] = NCI Yeast Anticancer Drug Screen. Data for the bub3 strain (AID 167); conditions: S. cerevisiae bub3 mutant strain, active compounds read high
# Summary of the method: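 Yeast carrying a defined mutation is treated with each compound, and growth is compared with that of vehicle-exposed cells to give inhibition.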
# [6] = NCI Yeast Anticancer Drug Screen. Data for the mlh1 rad18 strain (AID 175); conditions: S. cerevisiae mlh1 rad18 strain growth inhibition, active compounds read high
# Summary of the method: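 Vehicle-treated cultures served as the reference for growth inhibition in a yeast strain carrying DNA damage repair alterations exposed to each compound.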
# [7] = at 5.0 µM (retest, dose inferred, filed as 0.5)
# [8] = at 50.0 µM (retest, dose inferred, filed as 5.0)
SMILES,"growth inhibition [1, 7]","growth inhibition [1, 8]",growth inhibition ([1]; at 50.0 µM),"growth inhibition [2, 7]","growth inhibition [2, 8]",growth inhibition ([2]; at 50.0 µM),"growth inhibition [3, 7]","growth inhibition [3, 8]",growth inhibition ([3]; at 50.0 µM),"growth inhibition [4, 7]","growth inhibition [4, 8]",growth inhibition ([4]; at 50.0 µM),"growth inhibition [5, 7]","growth inhibition [5, 8]",growth inhibition ([5]; at 50.0 µM),"growth inhibition [6, 7]","growth inhibition [6, 8]",growth inhibition ([6]; at 50.0 µM)
S=C(NCCNC(=S)[S][Sn]([c]1ccccc1)([c]1ccccc1)[c]1ccccc1)[S][Sn]([c]1ccccc1)([c]1ccccc1)[c]1ccccc1,97% (active),93% (active),89.8% (active),98% (active),96% (active),90.8% (active),97% (active),94% (active),91.5% (active),96% (active),93% (active),87.9% (active),98% (active),94% (active),90% (active),98% (active),91% (active),89.8% (active)
C=C/C=C/CC=C,-151%,38%,34.2%,-48%,-41%,1.2%,-62%,-38%,6.6%,-45%,-50%,85.3% (active),-60%,-46%,21.4%,-120%,-90%,59.9%
Cc1c2cc(Cl)ccc2cc2c1ccc1ccccc12,12%,5%,96.7% (active),-7%,6%,98.8% (active),2%,14%,99.2% (active),-3%,8%,70.8% (active),-6%,-4%,96.5% (active),-4%,16%,98.5% (active)
S=C(N/N=C/c1ccccn1)N1CCCCCC1,99% (active),100% (active),88.8% (active),98% (active),100% (active),92.8% (active),98% (active),99% (active),91.6% (active),97% (active),100% (active),92.8% (active),99% (active),100% (active),92.2% (active),99% (active),99% (active),88.8% (active)
O=NN(CCCl)C(=O)Oc1cc(Cl)c(Cl)cc1Cl,71% (active),98% (active),87.8% (active),79% (active),100% (active),92.7% (active),84% (active),100% (active),92.7% (active),37%,99% (active),90.5% (active),48%,100% (active),92% (active),96% (active),99% (active),91% (active)
COc1cccc(C2c3cc4c(cc3OC(Nc3ccccc3)C2C)OCO4)c1O (configuration not stated),-8%,97% (active),77.5% (active),-8%,95% (active),55.1%,1%,97% (active),94.8% (active),4%,97% (active),89.7% (active),-19%,96% (active),53.1%,0%,97% (active),96.5% (active)
COC(=O)c1[nH]c(=O)c(C#N)c(C(=O)OC)c1C(=O)c1ccc2ccccc2c1,-1%,31%,80.8% (active),-2%,20%,10.9%,-1%,25%,67.6%,7%,32%,20.3%,7%,41%,24.6%,12%,44%,80.8% (active)
OCc1cccc2c1Oc1ccccc1S2,2%,55%,52.4%,4%,63%,-25.4%,1%,66%,-10.3%,-5%,17%,-59.5%,11%,73% (active),-37.5%,4%,71% (active),2.9%
CC(=O)NC1=C(Oc2ccccc2)C(=O)c2ccccc2C1=O,94% (active),99% (active),99.2% (active),98% (active),100% (active),97.8% (active),88% (active),100% (active),99.1% (active),89% (active),100% (active),70% (active),98% (active),100% (active),94.5% (active),96% (active),99% (active),99.1% (active)
CC(C(=O)O)c1c(-c2ccccc2)ccc2ccccc12 (configuration not stated),37%,3%,38.9%,22%,4%,51.1%,2%,32%,51.5%,-8%,12%,52.1%,6%,14%,38.9%,5%,24%,63.6%
CC1(COc2ccccc2OCC2(C)CO2)CO1 (configuration not stated),5%,4%,12.2%,2%,1%,1.15%,0%,10%,7.75%,2%,4%,70.7% (active),-2%,-3%,5.6%,7%,36%,5.35%
COc1c2occc2c(OC)c2c(C)c(C(=O)OCCN3CCOCC3)oc12,-1%,31%,64%,-3%,5%,50.3%,-4%,43%,28.1%,-4%,2%,19.4%,1%,56%,58.1%,-5%,54%,66.2%
S=C(NC(=S)Nc1ccc(Cl)cc1)Nc1ccc(Cl)cc1,4%,-4%,68%,1%,2%,61.9%,5%,8%,72.1% (active),-9%,-8%,50.8%,-4%,2%,77.6% (active),20%,10%,78.7% (active)
COc1ccc(C2CC(CO)ON2c2ccccc2)cc1 (configuration not stated),-17%,7%,98% (active),-14%,-9%,98.5% (active),-1%,-15%,98.4% (active),-23%,-18%,97.9% (active),-21%,-33%,98.5% (active),-6%,1%,98.8% (active)
O=S(=O)(c1ccc(O)cc1)c1ccc(Cl)cc1,-8%,38%,44.3%,-11%,20%,81.3% (active),-5%,49%,79.5% (active),4%,35%,49.1%,0%,46%,56.2%,4%,79% (active),48.2%
CCOC(=O)c1[nH]n(-c2ccccc2)c(=O)c1/C=N/C(=S)Nc1ccccc1OC,-7%,-3%,0.4%,-14%,-11%,-31.6%,-5%,-3%,-18.1%,-23%,-12%,44.6%,0%,-9%,10.1%,-2%,1%,-16.2%
COc1ccc(OC)c(C(Cc2ccnc3ccccc23)Cc2ccnc3ccccc23)c1,1%,97% (active),99% (active),-14%,97% (active),99.2% (active),3%,99% (active),99% (active),1%,99% (active),98.6% (active),10%,98% (active),98.8% (active),-3%,97% (active),98.8% (active)
C/C(=C/c1ccccc1)C(=O)C1C(c2ccccc2)CC(O)C(C)C1c1ccccc1 (configuration not stated),11%,86% (active),82.2% (active),1%,81% (active),91.2% (active),10%,86% (active),82.3% (active),-4%,89% (active),88.4% (active),-5%,82% (active),77.8% (active),16%,90% (active),86.5% (active)
OC(CNc1ccnc2cc(Cl)ccc12)CNc1ccnc2cc(Cl)ccc12,-2%,34%,40%,0%,31%,23.1%,0%,46%,15.6%,-4%,46%,-21.2%,-2%,41%,2.8%,2%,60%,85.7% (active)

# From PubChem BioAssay (NCI)
